Several values for one entry are separate records, joined by “and”; a condition that tells them apart may be missing. Identical values can stand only once. Inconclusive results are not listed. Where a call stands in place of a potency, no number is given. The source holds several records for some structures; these can differ, active in one and inactive in another. Activity calls are given as the source filed them. Calls follow the shape of the dose curve; as a rule, active = well fitted curve in the direction sought with a large enough effect in the repeat runs; inconclusive = weak or mixed curves; inactive = no such curve, though single readings can be large; an effect the other way counts as inactive or inconclusive.
What was measured:
[1] = Caspase-3/7 induction in HepG2 cells by small molecules, qHTS assay (AID 1346978); also: nearly all actives have a fitted effect of over 15% in size; also: potency is read from the fitted curve at half-maximal effect
Summary of the method: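 Wild-type HepG2 cells, 2,000/well, settled 5 hr at 37 C and 5% CO2, then compound-treated for 17 hr; caspase-3/7 activity read by luminescent Caspase-Glo 3/7 after 30 min at room temperature.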

[2] = Caspase-3/7 induction in CHO-K1 cells by small molecules, qHTS cell viability counter screen (AID 1346979); also: nearly all actives have a fitted effect of over 35% in size; also: potency is read from the fitted curve at half-maximal effect
Summary of the method: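 Cytotoxicity counter screen run in parallel with the caspase-3/7 assay: CHO-K1 cells, 16hr compound treatment at 37C, then CellTiter-Fluor for 1hr before fluorescence reading.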

[3] = Caspase-3/7 induction in CHO-K1 cells by small molecules, qHTS assay (AID 1346980); also: nearly all actives have a fitted effect of over 15% in size
Summary of the method: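 Wild-type CHO-K1 cells exposed to compounds for 17hr at 37 C, 5% CO2. Caspase-3/7 activity then measured by Caspase-Glo 3/7 luminescence after 30min at room temperature.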

[4] = Caspase-3/7 induction in HepG2 cells by small molecules, qHTS cell viability counter screen (AID 1346981); also: nearly all actives have a fitted effect of over 30% in size; also: potency is read from the fitted curve at half-maximal effect
Summary of the method: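 Wild-type HepG2 cells, 2,000/well, settled 5 hr at 37 C, 5% CO2 before compound addition. Viability read by CellTiter-Fluor fluorescence, reagent added after 16 hr compound exposure, then 1 hr at 37C, in the same wells as the caspase read.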

[5] = target: Nuclear receptor subfamily 1 group I member 2 (Homo sapiens) (UniProt O75469); test: Human pregnane X receptor (PXR) small molecule agonists, qHTS assay (AID 1346982); also: nearly all actives have a fitted effect of over 35% in size; also: potency is read from the fitted curve at half-maximal effect
Summary of the method: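 PXR-Luc HepG2 reporter cells (CYP3A4-driven luciferase) in 5% charcoal-stripped FBS medium, plated 5 h before compound addition, then treated 24 h at 37C. Luciferase read by ONE-Glo luminescence after 30 min at room temperature.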

[6] = target: Nuclear receptor subfamily 1 group I member 2 (Rattus norvegicus) (UniProt Q9R1A7); test: Rat pregnane X receptor (rPXR) activation by small molecules, qHTS assay (AID 1346983); settings: rPXR luciferase reporter cells, One-Glo luminescence, 24 h; max activation: stronger effect = higher value; also: nearly all actives have a fitted effect of over 20% in size
Summary of the method: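 Cell-based rPXR activation assay: rPXR cells, 2,000 per well, rested 5hr at 37 C, then exposed to compounds in DMSO for 24 hr at 37 C. Luciferase activity read by One-Glo luminescence after 30 min at room temperature.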

[7] = target: Nuclear receptor subfamily 1 group I member 2 (Homo sapiens) (UniProt O75469); test: CYP3A4 induction through human pregnane X receptor (PXR) by small molecules, qHTS assay (AID 1346984); also: nearly all actives have a fitted effect of over 40% in size; also: potency is read from the fitted curve at half-maximal effect
Summary of the method: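 DPX-2 HepG2 cells carrying a PXR response element and CYP3A4-promoter luciferase construct, treated with compounds 24 hr at 37C. Then P450-Glo CYP3A4 Luciferin-IPA substrate (3uM final) for 3 hr at 37C, One-Glo added, luminescence read.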

[8] = target: Nuclear receptor subfamily 1 group I member 2 (Homo sapiens) (UniProt O75469); test: Human pregnane X receptor (PXR) activation by small molecules, qHTS assay (AID 1346985); also: nearly all actives have a fitted effect of over 40% in size
Summary of the method: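 DPX-2 cells (HepG2 co-transfected with a PXR response element and a CYP3A4-promoter luciferase construct) were seeded at 2,000 per well, rested 5 hr at 37C, then exposed to DMSO-dissolved compounds for 24 hr. Activation was read as luciferase luminescence.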

[9] = target: Cytochrome P450 2D6 (Homo sapiens) (UniProt P10635); test: Cytochrome P450 Family 2 Subfamily D Member 6 (CYP2D6) small molecule antagonists: luciferase reporter qHTS assay (AID 1671196); also: nearly all actives have a fitted effect of over 50% in size; also: potency is read from the fitted curve at half-maximal effect
Summary of the method: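 Cell-free P450-Glo system: CYP2D6 with proluciferin substrate was pre-incubated with compound for 10 min, then reacted with NADPH regeneration for 1 h at room temperature. Luciferin product was detected after 20 min, and data were reported as relative luminescence units.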

[10] = target: Cytochrome P450 2C19 (Homo sapiens) (UniProt P33261); test: Cytochrome P450 Family 2 Subfamily C Member 19 (CYP2C19) small molecule antagonists: luciferase reporter qHTS assay (AID 1671197); also: nearly all actives have a fitted effect of over 65% in size; also: potency is read from the fitted curve at half-maximal effect
Summary of the method: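 Light output is proportional to CYP2C19 activity: proluciferin substrate is converted to luciferin, then detected by a luciferin detection reagent that also stops the 1 h, 37C NADPH-driven reaction. Ketoconazole serves as positive control.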

Sequence of Nuclear receptor subfamily 1 group I member 2 (Rattus norvegicus) (Q9R1A7 whole entry, looked up): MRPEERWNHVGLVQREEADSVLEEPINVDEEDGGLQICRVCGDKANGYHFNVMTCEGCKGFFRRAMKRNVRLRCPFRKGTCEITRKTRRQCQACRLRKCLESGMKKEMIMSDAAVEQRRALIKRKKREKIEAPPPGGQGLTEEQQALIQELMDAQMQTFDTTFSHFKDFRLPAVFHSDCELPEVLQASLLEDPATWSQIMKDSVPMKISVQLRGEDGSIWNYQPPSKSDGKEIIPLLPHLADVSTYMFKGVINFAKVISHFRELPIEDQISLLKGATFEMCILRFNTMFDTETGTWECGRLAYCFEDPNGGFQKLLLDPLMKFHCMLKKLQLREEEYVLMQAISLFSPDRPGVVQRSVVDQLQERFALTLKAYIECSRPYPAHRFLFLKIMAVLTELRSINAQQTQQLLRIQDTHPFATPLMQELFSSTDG
Sequence of Cytochrome P450 2C19 (Homo sapiens) (P33261 whole entry, looked up): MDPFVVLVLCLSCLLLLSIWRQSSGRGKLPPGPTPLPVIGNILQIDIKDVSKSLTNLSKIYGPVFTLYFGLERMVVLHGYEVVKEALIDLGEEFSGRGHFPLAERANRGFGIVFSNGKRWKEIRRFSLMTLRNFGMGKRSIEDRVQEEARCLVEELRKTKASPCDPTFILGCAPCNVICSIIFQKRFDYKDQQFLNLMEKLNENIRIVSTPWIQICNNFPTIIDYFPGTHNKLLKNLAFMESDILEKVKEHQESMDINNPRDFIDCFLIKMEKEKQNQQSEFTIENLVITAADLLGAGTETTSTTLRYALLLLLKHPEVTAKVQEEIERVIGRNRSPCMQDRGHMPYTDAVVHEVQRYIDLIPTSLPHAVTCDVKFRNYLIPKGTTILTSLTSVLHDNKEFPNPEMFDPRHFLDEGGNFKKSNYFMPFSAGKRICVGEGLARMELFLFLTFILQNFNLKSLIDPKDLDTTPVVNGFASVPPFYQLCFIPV
Sequence of Cytochrome P450 2D6 (Homo sapiens) (P10635 whole entry, looked up): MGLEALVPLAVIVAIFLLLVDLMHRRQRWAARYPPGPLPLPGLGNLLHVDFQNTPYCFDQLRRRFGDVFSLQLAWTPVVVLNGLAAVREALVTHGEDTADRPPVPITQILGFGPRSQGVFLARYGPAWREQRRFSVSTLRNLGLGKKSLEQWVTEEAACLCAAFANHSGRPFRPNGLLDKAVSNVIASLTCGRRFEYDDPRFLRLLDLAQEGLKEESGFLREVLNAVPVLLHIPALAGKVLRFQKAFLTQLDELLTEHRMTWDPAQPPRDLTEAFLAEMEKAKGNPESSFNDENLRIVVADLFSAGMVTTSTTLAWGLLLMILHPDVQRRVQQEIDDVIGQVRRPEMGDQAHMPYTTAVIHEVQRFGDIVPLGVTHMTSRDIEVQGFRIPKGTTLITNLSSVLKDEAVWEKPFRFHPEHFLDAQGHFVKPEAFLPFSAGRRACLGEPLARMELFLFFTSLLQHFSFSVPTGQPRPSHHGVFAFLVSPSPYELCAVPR
Sequence of Nuclear receptor subfamily 1 group I member 2 (Homo sapiens) (O75469 whole entry, looked up): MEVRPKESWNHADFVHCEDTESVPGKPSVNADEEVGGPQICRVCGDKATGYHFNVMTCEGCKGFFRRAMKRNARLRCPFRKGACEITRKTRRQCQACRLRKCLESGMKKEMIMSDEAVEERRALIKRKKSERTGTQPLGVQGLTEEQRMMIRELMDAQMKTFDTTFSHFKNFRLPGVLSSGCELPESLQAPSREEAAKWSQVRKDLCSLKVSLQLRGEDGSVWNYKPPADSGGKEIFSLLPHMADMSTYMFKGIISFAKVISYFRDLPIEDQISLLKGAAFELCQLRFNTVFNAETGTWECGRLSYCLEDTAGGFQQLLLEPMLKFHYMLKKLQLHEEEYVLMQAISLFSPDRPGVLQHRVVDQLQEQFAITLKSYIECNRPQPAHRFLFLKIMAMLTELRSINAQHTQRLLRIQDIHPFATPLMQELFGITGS

SMILES | Potency [1] | Potency [2] | Potency [3] | Potency [4] | Potency [5] | max activation [6] | Potency [7] | outcome [8] | Potency [9] | Potency [10]
O=C1OC2(c3ccccc31)c1cc(Br)c(O)c(Br)c1Oc1c2cc(Br)c(O)c1Br | inactive | 6.2 µM (active) and 22.3 µM (active) and 11.9 µM (active) | inactive | 6.2 µM (active) and 19.9 µM (active) and 10.6 µM (active) | inactive | -7.26% (inactive) | inactive | inactive | inactive | 20.3 µM (active) and inactive
C[C@](N)(Cc1ccc(O)c(O)c1)C(=O)O | inactive | inactive | inactive | inactive | inactive | -6.56% (inactive) | inactive | inactive | inactive | inactive
CC(=O)CCC(=O)O | inactive | inactive | inactive | inactive | inactive | -1.2% (inactive) | inactive | inactive | inactive | inactive
Cc1cn([C@H]2C=C[C@@H](CO)O2)c(=O)[nH]c1=O | inactive | inactive | inactive | inactive | inactive | -2.07% (inactive) | inactive | inactive | inactive | inactive
CN(C)CCOC(c1ccccc1)c1ccccc1 | inactive | inactive | inactive | inactive | 54.8 µM (active) and inactive |  |  |  |  | 
CCCC[P+](CCCC)(CCCC)CCCC | inactive | inactive | inactive | inactive |  |  |  |  |  | 
Cn1c(=O)c2c(ncn2C)n(C)c1=O | inactive | 61.9 µM (active) and inactive | inactive | 61.9 µM (active) and inactive |  |  |  |  |  | 
CCCCCCCC(=O)OCC(COC(=O)CCCCCCC)OC(=O)CCCCCCC | inactive | inactive | inactive | inactive | inactive | -1.45% (inactive) | inactive | inactive | inactive | inactive
CC12CCC(CC1)C(C)(C)O2 | inactive | inactive | inactive | inactive | inactive | -0.857% (inactive) | inactive | inactive | inactive | inactive
O=C1O[C@H]([C@@H](O)CO)C(O)=C1O | inactive | inactive | inactive | inactive | inactive | -0.298% (inactive) and -0.0182% (inactive) | inactive | inactive | inactive | inactive
O=S1(=O)OC(c2ccc(O)cc2)(c2ccc(O)cc2)c2ccccc21 | inactive | 30.6 µM (active) and 13.3 µM (active) | inactive | 34.4 µM (active) and 48.6 µM (active) and 15 µM (active) | inactive | 1.08% (inactive) | inactive | inactive | inactive | inactive and 50.2 µM (active)
CN(C)C(=O)Nc1ccc(Cl)c(Cl)c1 | inactive | inactive | inactive | inactive | 60.9 µM (active) and 48.6 µM (active) and inactive | -0.866% (inactive) | inactive | inactive | 31.6 µM (active) and inactive | 39.8 µM (active) and 71 µM (active) and inactive
Cc1c(C(=O)O)c(O)cc2c1C(=O)c1c(O)c([C@@H]3O[C@H](CO)[C@@H](O)[C@H](O)[C@H]3O)c(O)c(O)c1C2=O | inactive | 33.5 µM (active) and 27.3 µM (active) and 23.7 µM (active) | inactive | 18.9 µM (active) and 15.4 µM (active) and 26.6 µM (active) | inactive | -3.66% (inactive) | inactive | inactive | 31 µM (active) and 39.9 µM (active) | 39 µM (active)
NC(=O)c1cccnc1 | inactive | inactive | inactive | inactive | inactive | -0.433% (inactive) | inactive | inactive | inactive | 49.3 µM (active) and inactive
O=C1NC(=O)C(c2ccccc2)(c2ccccc2)N1 | inactive | inactive | inactive | inactive |  |  |  |  |  | 
Nc1ccc(S(N)(=O)=O)cc1 | inactive | 48.8 µM (active) and inactive | inactive | inactive |  |  |  |  |  | 
CCCCCCc1ccc(O)cc1O | inactive | 61.3 µM (active) and 61.1 µM (active) and 1.19 µM (active) | inactive | inactive | 68.8 µM (active) and inactive | -2.3% (inactive) | inactive | inactive | 31.8 µM (active) and 31.7 µM (active) and 15.5 µM (active) | 5.04 µM (active) and 5.64 µM (active) and 3.89 µM (active)
Nc1c(N=Nc2ccc(-c3ccc(N=Nc4cc(S(=O)(=O)O)c5ccccc5c4N)cc3)cc2)cc(S(=O)(=O)O)c2ccccc12 | inactive | 12.2 µM (active) | inactive | 17.2 µM (active) | inactive | -6.72% (inactive) | 22.4 µM (active) | inactive | 35.6 µM (active) | 71 µM (active)
CCCCC1(COC(=O)CCC(=O)O)C(=O)N(c2ccccc2)N(c2ccccc2)C1=O | inactive | inactive | inactive | inactive |  |  |  |  |  | 

SMILES | Potency [1] | Potency [2] | Potency [3] | Potency [4] | Potency [5] | max activation [6] | Potency [7] | outcome [8] | Potency [9] | Potency [10]
Cc1ccc(S(=O)(=O)O)cc1 | inactive | inactive | inactive | inactive |  |  |  |  |  | 
O=c1[nH]cnc2c1ncn2[C@H]1CC[C@@H](CO)O1 | inactive | inactive | inactive | inactive | inactive | 0.0547% (inactive) | inactive | inactive | inactive | inactive
CCCCNC(=O)NS(=O)(=O)c1ccc(C)cc1 | inactive | inactive | inactive | inactive |  |  |  |  |  | 
C=CCc1ccc(O)c(OC)c1 | inactive | inactive | inactive | inactive | inactive | -1.79% (inactive) | inactive | inactive | 9.97 µM (active) and inactive | 39.7 µM (active) and 56.4 µM (active) and inactive
CN1CCc2cccc3c2[C@H]1Cc1ccc(O)c(O)c1-3 | inactive | 55 µM (active) and 22.8 µM (active) and 23.7 µM (active) | inactive | 61.8 µM (active) and 25.6 µM (active) | inactive | 9.82% (inactive) | 6.31 µM (active) | inactive | 45.3 µM (active) and 11.8 µM (active) and 38.9 µM (active) | inactive
CN(N=O)C(=O)N[C@@H]1[C@@H](O)[C@H](O)[C@@H](CO)O[C@@H]1O | inactive | inactive | inactive | inactive | inactive | -0.687% (inactive) | inactive | inactive | inactive | inactive
CCOC(N)=O | inactive | inactive | inactive | inactive | inactive | -2.09% (inactive) | inactive | inactive | inactive | 60 µM (active) and inactive
CC(O)(P(=O)(O)O)P(=O)(O)O | inactive | inactive | inactive | inactive | inactive | -1.65% (inactive) | inactive | inactive | inactive | inactive
Oc1ccccc1 | inactive | inactive | inactive | inactive |  |  |  |  |  | 
CC(C)NCC(O)c1ccc(O)c(O)c1 (configuration not stated) | inactive | inactive | inactive | inactive |  |  |  |  |  | 
NC(CO)(CO)CO | inactive | inactive | inactive | inactive | inactive | -3.86% (inactive) | inactive | inactive | inactive | inactive
CCOc1ccc(NC(C)=O)cc1 | inactive | inactive | inactive | inactive | inactive |  |  |  | inactive | 
NS(=O)(=O)c1cc2c(cc1Cl)NCNS2(=O)=O | inactive | inactive | inactive | inactive | inactive |  |  |  | inactive | 62.3 µM (active) and inactive
O=C(Nc1ncc([N+](=O)[O-])s1)c1cccs1 | inactive | 26.6 µM (active) | inactive | 29.8 µM (active) | 531 nM (active) |  | inactive |  | 12.3 µM (active) | 8.71 µM (active)
CN1CCC[C@H]1c1cccnc1 | inactive | inactive | inactive | inactive | inactive |  |  |  | 35.3 µM (active) and inactive | inactive
CCN(CC)C(=O)c1cccc(C)c1 | inactive | inactive | inactive | inactive | inactive | -4.83% (inactive) |  | inactive | inactive | inactive and 71 µM (active)
CCCCCCCCCCCC[N+](C)(C)Cc1ccccc1 | 67.3 µM (active) and 66.4 µM (active) | 42.4 µM (active) and 33.3 µM (active) and 26.6 µM (active) | inactive | 67.3 µM (active) and 74.5 µM (active) and inactive | inactive |  |  |  | 984 nM (active) and 866 nM (active) and 219 nM (active) | 78.1 µM (active) and 34.5 µM (active) and 17.4 µM (active)
CC(=O)C(=O)O | inactive | inactive | inactive | inactive | inactive |  |  |  | inactive | inactive

From PubChem BioAssay (Tox21)
